Screening results from PubChem BioAssay.
TbPYK inhibitor: inhibitors of Trypanosoma brucei pyruvate kinase | Q57TT1 | TbPYK enzyme, Kinase-Glo Plus ATP luminescence, 45 min | Potency, µM (doses to about 76.8 µM), inactives show at the highest dose activity, negative = inhibition, actives largely listed as inhibitors | 410,000 tested, 0.12% active | AID 624173; note: potency is the fitted concentration of half-maximal effect; nearly all actives have a fitted effect of over 50% in size
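ADP (130 uM final) triggers the TbPYK reaction after compound addition; incubation is 45 min at room temperature. Kinase-Glo Plus is then added and luminescence imaged. Normalized data are fitted to concentration-effect curves.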
VACV Venus inh: vaccinia inhibition (Venus reporter). Vaccinia virus Venus reporter expression, fluorescence. Potency, µM (titrated, usually from 36.5 µM), for inactives: top-dose activity change, negative = inhibition, hits mostly inhibitors. 330,000 tested, 0.46% active. AID 720580; calls by dose curve; tested in A549 cells; note: potency is the fitted concentration of half-maximal effect; nearly all actives have a fitted effect of over 30% in size
LmPK inhibitor: LmPK (Leishmania mexicana) enzyme inhibition. 290,000 tested, 0.37% active. purified LmPK, Kinase-Glo ATP luminescence, 1 h. Potency, µM (doses to about 57.5 µM), for the others: top-dose activity change, negative = inhibition, actives largely listed as inhibitors. Q27686; note: potency is the fitted concentration of half-maximal effect
Target sequence (Q27686 whole entry, looked up): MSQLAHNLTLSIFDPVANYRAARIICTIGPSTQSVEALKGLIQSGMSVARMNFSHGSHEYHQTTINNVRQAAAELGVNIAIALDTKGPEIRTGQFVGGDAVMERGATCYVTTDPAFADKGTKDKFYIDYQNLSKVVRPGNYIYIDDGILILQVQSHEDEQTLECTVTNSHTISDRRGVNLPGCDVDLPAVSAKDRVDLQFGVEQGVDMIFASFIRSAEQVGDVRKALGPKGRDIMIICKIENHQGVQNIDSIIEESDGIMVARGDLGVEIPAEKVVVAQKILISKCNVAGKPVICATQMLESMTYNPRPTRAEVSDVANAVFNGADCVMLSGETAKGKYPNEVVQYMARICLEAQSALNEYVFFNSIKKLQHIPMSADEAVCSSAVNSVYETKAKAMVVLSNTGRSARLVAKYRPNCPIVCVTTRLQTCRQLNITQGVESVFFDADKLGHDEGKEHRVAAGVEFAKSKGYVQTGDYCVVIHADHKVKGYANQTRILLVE
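Purified LmPK (0.1 nM) with 0.5 mM PEP and 0.1 mM ADP in imidazole buffer pH 7.2 with MgCl2/KCl, 1 h at room temperature. ATP formed was read by luciferase luminescence and normalized to no-enzyme and uninhibited controls.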
HCMV antiviral: inhibitors of human cytomegalovirus; HFF cells, HCMV-luciferase reporter, 72 h; stronger effect = lower value; activity change, negative = inhibition, % at 57.5 µM; 410,000 tested, 4.5% active; AID 1259415; in the data active = activity change below about -60%; inconclusive = no clear call, values can overlap the other calls; inactive = above about -39%
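Inhibition of viral replication was scored as loss of reporter luminescence in HFFs infected with HCMV-luciferase (MOI 1 PFU/cell) for 72 h; compounds tested at 2 doses, normalized to buffer and Salinomycin controls.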
VACV mCherry inh: vaccinia inhibition (mCherry reporter) | 310,000 tested, 0.63% active | AID 720579 | Vaccinia virus mCherry reporter infection, fluorescence | Potency, µM (series often up to 36.5 µM), without a hit: top-dose activity change, negative = inhibition, usual class: inhibitors; calls by dose curve; tested in A549 cells; note: potency is the fitted concentration of half-maximal effect; nearly all actives have a fitted effect of over 35% in size
* hit, by the source's call; [ ] = remark or other dose. An excerpt weighted towards active compounds, which were near 5% of everything screened. Unless noted, calls come from the whole dose curve; as a rule, active = well fitted curve in the direction sought with a large enough effect; inconclusive = small, poorly fitted or top-dose-only effect, or another doubt; inactive = no such curve, though single readings can be large; an effect the other way counts as inactive or inconclusive. % is set by controls: 0 for no effect and ±100 for the full control effect.

Screening Nc1ccc(N2CCN(c3ccc(F)cc3)CC2)cc1 returned TbPYK inhibitor -16%, VACV Venus inh -2%, LmPK inhibitor 3%, HCMV antiviral -60* and VACV mCherry inh inconclusive.
For COc1cc(-c2n[nH]c(=S)n2C(C)c2ccccc2)cc(OC)c1OC (stereo unspecified) the results were TbPYK inhibitor inconclusive, LmPK inhibitor inconclusive and HCMV antiviral 85.
`Cc1nnc(SCC(=O)Nc2ccccc2NC(=O)CSc2nnc(C)s2)s1` gave TbPYK inhibitor 1%, VACV Venus inh 10%, LmPK inhibitor 0% and HCMV antiviral 13.
`CC(C)c1ccc(NS(=O)(=O)c2ccc(Cl)nc2)cc1` gave TbPYK inhibitor 1%, VACV Venus inh 7.9µM*, LmPK inhibitor 5%, HCMV antiviral -1 and VACV mCherry inh 4µM*.
`NC(=O)CC(NC(=O)Cc1cccc2ccccc12)c1ccc(NC2CCCCCCC2)c([N+](=O)[O-])c1` (stereo unspecified) gave TbPYK inhibitor -4%, VACV Venus inh -7%, LmPK inhibitor 7%, HCMV antiviral -62* and VACV mCherry inh inactive.
Screening Cc1ccccc1/C(N)=N/OC(=O)c1ccc(F)cc1 returned TbPYK inhibitor -12%, VACV Venus inh 1%, LmPK inhibitor 16µM*, HCMV antiviral -90* and VACV mCherry inh -3%.
`Cn1cnc([N+](=O)[O-])c1S(=O)(=O)c1ccc(Cl)cc1` gave TbPYK inhibitor -4%, VACV Venus inh 0%, LmPK inhibitor -1%, HCMV antiviral 333 and VACV mCherry inh inactive.
For COc1cc2c(c(OC)c1OC)-c1ccc(N(C)CC(OC)OC)c(=O)cc1[C@@H](NC(C)=O)CC2 the results were TbPYK inhibitor 1%, VACV Venus inh -26%, LmPK inhibitor -5%, HCMV antiviral -87* and VACV mCherry inh -30%.
For CCN(CC)C(=O)[C@H]1C[C@H](CC(=O)NCC23CC4CC(CC(C4)C2)C3)C(=O)N2CCc3c([nH]c4cc(-c5ccco5)ccc34)[C@]12C the results were TbPYK inhibitor -3%, VACV Venus inh 11µM*, HCMV antiviral -3 and VACV mCherry inh inconclusive.
`COc1cc(CC(=O)N(CC(C)C)C2CCS(=O)(=O)C2)cc(OC)c1OC` (stereo unspecified) gave TbPYK inhibitor -7%, VACV Venus inh -10%, HCMV antiviral 3 and VACV mCherry inh -2%.
Screening COc1ccc(N2CCN(C(=O)C3CCN(S(=O)(=O)N4CCOCC4)CC3)CC2)cc1 returned TbPYK inhibitor -5%, VACV Venus inh -12%, LmPK inhibitor 4% and HCMV antiviral -3.
Screening CCc1cc(-c2n[nH]c(=S)n2-c2ccccc2C)cs1 returned TbPYK inhibitor inconclusive and LmPK inhibitor 28µM*.
For Cc1ccc(/C=C2/NC(=O)N(c3ccccc3)C2=O)o1 the results were TbPYK inhibitor inconclusive, LmPK inhibitor 1% and HCMV antiviral inconclusive.
`COc1ccccc1N(CC(=O)N/N=C/c1ccc(OCC(=O)NCc2ccco2)cc1)S(=O)(=O)c1ccc(C)cc1` gave TbPYK inhibitor 3%, VACV Venus inh inconclusive and LmPK inhibitor -1%.
`Cc1ccc(-c2csc3nc[nH]c(=O)c23)cc1` gave TbPYK inhibitor -4%, VACV Venus inh -9%, LmPK inhibitor -2%, HCMV antiviral inconclusive and VACV mCherry inh inactive.
Screening CCCNC(=O)c1ccc(SCC(=O)N(CC)CC)c([N+](=O)[O-])c1 returned TbPYK inhibitor -10%, VACV Venus inh -9%, LmPK inhibitor 6%, HCMV antiviral -67* and VACV mCherry inh -21%.
For CC(=NOC(=O)c1ccc(F)cc1)c1nccs1 the results were TbPYK inhibitor -11%, VACV Venus inh -3%, HCMV antiviral -28 and VACV mCherry inh 25%.
For COc1ccc(OC)c(C2=NOC(C(=O)N3CCCc4ccccc43)C2)c1 (stereo unspecified) the results were TbPYK inhibitor -4%, LmPK inhibitor 8% and HCMV antiviral -60*.
Screening COc1ccc(/C=N/c2nc3ccccc3n2CCN2CCCCC2)cc1OC returned TbPYK inhibitor 1%, VACV Venus inh -5%, LmPK inhibitor 9%, HCMV antiviral -64* and VACV mCherry inh -10%.
Cn1cc(CNC(=O)c2cc(COc3ccc4c(c3)CCCC4)on2)cn1 was read as TbPYK inhibitor 2%, VACV Venus inh -5%, LmPK inhibitor 5%, HCMV antiviral -4 and VACV mCherry inh inactive.
Screening Cc1ccc(/C=N/NC(=O)CNC(=O)COc2ccccc2)cc1 returned TbPYK inhibitor -10%, VACV Venus inh -23%, LmPK inhibitor 2%, HCMV antiviral -61* and VACV mCherry inh inactive.
`COc1ccc(-n2ccnc2SCC(=O)Nc2ccccc2)cc1` gave TbPYK inhibitor -1%, VACV Venus inh -9%, LmPK inhibitor 4%, HCMV antiviral -29 and VACV mCherry inh -22%.
Cc1ccccc1Cn1c(=O)n(CC2CCC(C(=O)N3CCC(C)CC3)CC2)c(=O)c2sccc21 (stereo unspecified) was read as TbPYK inhibitor 0%, VACV Venus inh inconclusive, HCMV antiviral -75* and VACV mCherry inh inconclusive.
For CC(=O)Nc1ccc(/C=C/c2ccc3cccc([N+](=O)[O-])c3n2)cc1 the results were TbPYK inhibitor -7%, VACV Venus inh -12%, LmPK inhibitor -2%, HCMV antiviral -90* and VACV mCherry inh inconclusive.
For CCOC(=O)C1CCN(CC(=O)NC(=O)NC2CCCCC2)CC1 the results were TbPYK inhibitor 4%, VACV Venus inh -18%, LmPK inhibitor 5%, HCMV antiviral -23 and VACV mCherry inh inactive.
`COc1cccc(NC(=O)CN(C)C(=O)c2cccc(NS(=O)(=O)c3ccc(Br)cc3)c2)c1` gave TbPYK inhibitor 0% and HCMV antiviral 0.
For NC(=O)CC(NC(=O)Cc1ccc(Br)cc1)c1ccc(NCCOc2ccccc2)c([N+](=O)[O-])c1 (stereo unspecified) the results were TbPYK inhibitor -5%, VACV Venus inh -11%, LmPK inhibitor 0%, HCMV antiviral -22 and VACV mCherry inh inconclusive.
For CC(OC(=O)c1ccc(S(=O)(=O)N(C)C)cc1)C(=O)Nc1ccc(Cl)cn1 (stereo unspecified) the results were TbPYK inhibitor -3%, VACV Venus inh 6%, LmPK inhibitor 2%, HCMV antiviral 35 and VACV mCherry inh inactive.
For Cc1ccc(O)c(C(=O)c2cnc3onc(-c4ccc(F)cc4)c3c2)c1 the results were TbPYK inhibitor 2%, VACV Venus inh -16%, LmPK inhibitor -2%, HCMV antiviral -12 and VACV mCherry inh -20%.
FC(F)(F)C1=CC(c2ccc(Cl)cc2)=NCCN1 was read as TbPYK inhibitor 4%, VACV Venus inh -4%, LmPK inhibitor 6% and HCMV antiviral 43.
COc1ccc(C(=O)c2c(C)oc3ccc(O)cc23)cc1 was read as TbPYK inhibitor 2%, LmPK inhibitor 3% and HCMV antiviral inconclusive.
